Here are results for eight compounds from PubChem BioAssay (NCI).

Among the test systems are NCI-H23 lung; NCI-H226 lung; NCI-H322M lung; HOP-62 NSCLC; NCI-H460 lung; HOP-92 NSCLC; NCI-H522 lung; A549/ATCC NSCLC; 786-0 renal; COLO 205 colon; DU-145 prostate; K-562 leukemia; MALME-3M melanoma; MDA-MB-231 breast; RXF 393 renal; SF-268 CNS; SF-295 CNS; SF-539 CNS; UACC-257 melanoma; M14 melanoma.
Holding throughout (test): NCI-60 one-dose screen, 48 h (100 = growth as untreated, 0 = no growth, -100 = all killed)
Settings in all cases: 10 µM unless noted

This is part of a sample that, as a whole, favours compounds with a hit. Of some 83,000 tested, about 20% had one in any assay.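 The endpoint reported here, percent growth, reads 100 for growth as untreated, 0 for no net growth and -100 for all cells dead.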 Unmarked numbers belong to inactive results. Active and inactive are the calls of the source. Rule for the calls: active = growth percent below 10; inactive = the rest.

On to `CCCCCC(=O)OCCC1CCCCC1`, for which the growth is 96.2% with NCI-H23 lung; 101% with NCI-H226 lung; 99.9% in the assay with NCI-H322M lung; 98.6% with HOP-62 NSCLC; 105% in the assay on NCI-H460 lung; 70% in the assay on HOP-92 NSCLC. The growth was 95% with NCI-H522 lung; 98.4% in the assay on A549/ATCC NSCLC; 106% with 786-0 renal; 101% in the assay on COLO 205 colon; 98.2% in the assay on DU-145 prostate; 107% with K-562 leukemia. In addition, the growth with MALME-3M melanoma was 84.1%; in the assay with MDA-MB-231 breast, 114%; in the assay on RXF 393 renal, 104%; in the assay on SF-268 CNS, 93%; in the assay on SF-295 CNS, 108%; with SF-539 CNS, 97.8%. For the same compound, the growth in the assay with UACC-257 melanoma was 95.9%; with M14 melanoma it was 94%.

With `CN(C)c1ccc2nc3ccc(=[N+](C)C)cc-3oc2c1`, the growth is 9.83% (active) in the assay on NCI-H23 lung; 33.2% in the assay with NCI-H226 lung; 9.08% (active) in the assay with NCI-H322M lung; 7.12% (active) with HOP-62 NSCLC; 35.3% in the assay with NCI-H460 lung; 55.9% with HOP-92 NSCLC. Further, the growth in the assay on NCI-H522 lung is -37.4% (active); with A549/ATCC NSCLC, 30.7%; in the assay on 786-0 renal, 66.1%; in the assay on COLO 205 colon it was -10.3% (active); in the assay with DU-145 prostate it was 59%; in the assay with K-562 leukemia, 16.9%. Besides, the growth with MALME-3M melanoma is -21.8% (active); with MDA-MB-231 breast it was -14.6% (active); in the assay with RXF 393 renal, 89.6%; with SF-268 CNS it was -17.5% (active); with SF-295 CNS, 50.3%; with SF-539 CNS it was 7.14% (active). In addition, the growth in the assay on UACC-257 melanoma was -30.1% (active); in the assay with M14 melanoma it was 3.87% (active).

Take `NC(=O)c1cc2c3ccccc3ccn2c1-c1ccccc1`: the growth with NCI-H23 lung was 18.7%; with NCI-H226 lung, 23.3%; in the assay on NCI-H322M lung it was 46.3%; with HOP-62 NSCLC, 24.3%; with NCI-H460 lung it was 0.187% (active); in the assay with HOP-92 NSCLC, 32.7%. Besides, the growth in the assay with NCI-H522 lung was 53.1%; in the assay on A549/ATCC NSCLC it was 22.8%; in the assay with 786-0 renal, 17.4%; with COLO 205 colon, -13.2% (active); in the assay with DU-145 prostate, 5.57% (active); in the assay with K-562 leukemia, 4.64% (active). Moreover, the growth was 86% in the assay on MALME-3M melanoma; 29.3% in the assay on MDA-MB-231 breast; 25.5% in the assay with RXF 393 renal; 22% with SF-268 CNS; 4.09% (active) in the assay with SF-295 CNS; -19.7% (active) with SF-539 CNS. Besides, the growth in the assay with UACC-257 melanoma was 64.9%; with M14 melanoma it was 11.3%.

For `CC(=O)Nc1ncc(S(=O)(=O)c2ccc([N+](=O)[O-])cc2)s1`, the growth in the assay on NCI-H23 lung was 117%; in the assay with NCI-H226 lung, 105%; in the assay on NCI-H322M lung, 113%; in the assay on HOP-62 NSCLC it was 93.2%; with NCI-H460 lung, 113%; with HOP-92 NSCLC it was 110%. Also, the growth in the assay with NCI-H522 lung was 94.3%; in the assay on A549/ATCC NSCLC, 103%; with 786-0 renal, 98%; with COLO 205 colon, 106%; in the assay on DU-145 prostate, 113%; with K-562 leukemia, 99.3%. For the same compound, the growth with MALME-3M melanoma was 118%; in the assay on MDA-MB-231 breast it was 123%; in the assay with RXF 393 renal it was 115%; in the assay with SF-268 CNS it was 100%; in the assay on SF-295 CNS, 112%; in the assay on SF-539 CNS, 113%. Moreover, the growth in the assay with UACC-257 melanoma was 104%; with M14 melanoma it was 97.3%.

For the compound `COc1ccc(C2CCCCC2=O)cc1` (stereo not given), the growth is 108% in the assay on NCI-H23 lung; 113% in the assay on NCI-H226 lung; 113% in the assay on NCI-H322M lung; 95.5% in the assay on HOP-62 NSCLC; 108% in the assay on NCI-H460 lung; 98.9% in the assay with HOP-92 NSCLC. Moreover, the growth is 106% with NCI-H522 lung; 104% in the assay with A549/ATCC NSCLC; 105% in the assay on 786-0 renal; 104% in the assay with COLO 205 colon; 123% in the assay with DU-145 prostate; 104% in the assay on K-562 leukemia. Also, the growth is 120% in the assay on MALME-3M melanoma; 120% in the assay with MDA-MB-231 breast; 110% in the assay with RXF 393 renal; 116% with SF-268 CNS; 100% with SF-295 CNS; 102% with SF-539 CNS. The growth with UACC-257 melanoma was 106%; in the assay with M14 melanoma, 108%.

Take `CCOC(=O)/C(C)=C\c1ccc(OC)c(OC)c1`: the growth with NCI-H23 lung was 98.1%; with NCI-H226 lung, 100%; in the assay with NCI-H322M lung it was 101%; in the assay on HOP-62 NSCLC, 105%; in the assay with NCI-H460 lung it was 102%; with HOP-92 NSCLC, 93.6%. The growth in the assay on NCI-H522 lung was 107%; with A549/ATCC NSCLC, 101%; in the assay on 786-0 renal it was 95.5%; with COLO 205 colon it was 105%; in the assay on DU-145 prostate, 99.5%; in the assay on K-562 leukemia, 87%. The growth in the assay on MALME-3M melanoma was 112%; in the assay with MDA-MB-231 breast it was 102%; in the assay on RXF 393 renal, 112%; with SF-268 CNS, 98.3%; with SF-295 CNS, 100%; in the assay with SF-539 CNS, 101%. Moreover, the growth in the assay with UACC-257 melanoma is 108%; in the assay on M14 melanoma it was 105%.

As to `Cc1cc(Cc2ccccc2)c(O)c(Cc2ccccc2)c1`, the growth in the assay with NCI-H23 lung is 82.5%; in the assay with NCI-H226 lung, 85.9%; with NCI-H322M lung it was 97.3%; in the assay with HOP-62 NSCLC, 85.5%; in the assay with NCI-H460 lung, 99.4%; in the assay with HOP-92 NSCLC, 90%. The growth in the assay on NCI-H522 lung is 78%; in the assay on A549/ATCC NSCLC, 76.5%; in the assay on 786-0 renal, 86.6%; in the assay with COLO 205 colon, 106%; with DU-145 prostate, 103%; with K-562 leukemia, 82.6%. In addition, the growth with MALME-3M melanoma was 103%; with MDA-MB-231 breast it was 91.6%; in the assay with RXF 393 renal, 88.2%; with SF-268 CNS, 93.4%; with SF-295 CNS, 101%; in the assay with SF-539 CNS it was 101%. Moreover, the growth with UACC-257 melanoma is 93.4%; with M14 melanoma, 91.5%.

For the compound `Nc1cc(F)ccc1[N+](=O)[O-]`, the growth in the assay with NCI-H23 lung is 103%; in the assay on NCI-H226 lung it was 95.9%; in the assay with NCI-H322M lung it was 92.6%; in the assay on HOP-62 NSCLC it was 110%; in the assay on NCI-H460 lung it was 103%; with HOP-92 NSCLC, 89.5%. In addition, the growth in the assay with NCI-H522 lung was 106%; in the assay on A549/ATCC NSCLC, 116%; with 786-0 renal, 94.1%; in the assay on COLO 205 colon, 116%; in the assay with DU-145 prostate, 117%; with K-562 leukemia, 114%. Also, the growth with MALME-3M melanoma is 108%; with MDA-MB-231 breast it was 105%; in the assay on RXF 393 renal it was 94.3%; in the assay with SF-268 CNS, 111%; in the assay on SF-295 CNS, 108%; in the assay on SF-539 CNS, 101%. The growth is 118% with UACC-257 melanoma and 94.4% in the assay with M14 melanoma.
